Lassa entry = inhibitors of Lassa virus binding or entry into cells. Potency, µM (highest dose often 49.2 µM), most hits filed as inhibitors. hit rate 4.1% among 18,000. Lassa virus pseudotyped entry inhibition, cell-based qHTS
MARV entry inh = inhibitors of Marburg virus binding or entry into cells; Marburg virus pseudotype entry/binding inhibition, cell-based; hit rate 6.5% among 18,000; AID 720532; Potency, µM (highest dose often 49.2 µM), hits mostly inhibitors
Each line names hits and unclear results; the compound was inactive in the other large screens; ! = not active in a repeat. An excerpt weighted towards active compounds, which were near 7.1% of everything screened. Calls come from the whole dose curve; tested in HEK293 cells.

COC(=O)N[C@@H](c1ccccc1)C(C(=O)OC)C(=O)OC	none
CCCNC(=O)OC[C@H]1O[C@H](CCON=C(C)CCC(=O)OC[C@H]2O[C@H](C#Cc3ccccc3)C=C[C@H]2Oc2ccc(C)cc2)C=C[C@H]1Oc1ccc(OC)cc1	none
CCn1c(-c2nonc2N)nc2cnc(Oc3cccc(NC(=O)c4ccc(N(C)C)cc4)c3)cc21	none
CC1=C[C@@H](COCc2ccccc2)O[C@@]2(C1)C(=O)N(Cc1ccccc1C(F)(F)F)c1ccccc12	none
O=C1CSC2(CCN(CCCN3c4ccccc4Sc4ccc(Cl)cc43)CC2)N1	Lassa entry inconclusive, MARV entry inh 22µM
CC(C)OC(=O)Nc1ccc2nc(-c3cscn3)[nH]c2c1	Lassa entry 28µM
Cc1cccc(C)c1Nc1oc(-c2ccccc2)nc1C(C)(C)C	none
C[C@@H]1CC[C@H]2C(=O)N(CC3CCCCC3)C[C@H](O)CN2[C@@H]1c1ccc(Br)cc1	MARV entry inh inconclusive
COC1=C[C@H](C(=O)NCCOC(C)=O)[C@@]2(C)Cc3ccccc3[C@@H]2CC1=O	none
COc1cc2ncnc(Nc3ccc(Cl)cc3F)c2cc1OC	none
CC(=O)O[C@H]1C[C@@H](O[C@@H]2[C@H](C)O[C@H](O[C@@H]3[C@H](C)O[C@H](O[C@@H]4CC[C@@]5(C)[C@@H](CC[C@]6(C)[C@]5(C)C[C@H](O)[C@]5(C)[C@@H](C7=CC(=O)OC7)CC[C@@]56O)C4)C[C@@H]3O)C[C@@H]2O)O[C@@H](C)[C@H]1O[C@H]1O[C@@H](CO)[C@@H](O)[C@@H](O)[C@@H]1O	Lassa entry 0.89µM, MARV entry inh 0.89µM
CCCCCCCCNS(=O)(=O)CCNCc1ccccc1	none
CCCC[C@]12Cc3cc(C#N)ccc3[C@H](O1)c1c(c3ccccc3oc1=O)O2	none
CC(C)Nc1ccc(Nc2ccccc2)cc1	Lassa entry inconclusive, MARV entry inh 28.2µM
CN1CCN(c2cc3c(cc2F)c(=O)c(C(=O)O)cn3-c2ccc(F)cc2)CC1	none
COC(=O)N[C@@H](c1cccc(F)c1)[C@]1(C(=O)OC)CCCC1=O	none
COc1ccc(C2/C=C\CC(OCc3ccccc3)CC(=O)N2Cc2cccc(F)c2)cc1 (stereo not given)	Lassa entry inconclusive
O=C1OC2(CCCCC2)CC2=C1[C@H]1O[C@](c3ccsc3)(Cc3c1ccc1ccccc31)O2	none
CC(C)CON=C1C[C@@H](O)[C@@H](O)[C@@H]2[C@H]3C(=O)N(c4ccc(F)cc4F)C(=O)[C@@H]3CC[C@H]12	none
O=C1[C@H]2[C@@H]3[C@@H](O)[C@H](O)CC(=NOCc4ccccc4)[C@@H]3CC[C@H]2C(=O)N1c1ccc(F)cc1F	none
OC/C=C/c1ccccc1	none
Cc1ccc(NC(=O)CC2CC2)cc1-c1ccc(C(=O)NCC2CC2)cc1	none (no result: Lassa entry)
CC(NN)c1ccccc1 (stereo not given)	none
Oc1ccc2c3c1O[C@H]1c4oc5ccccc5c4C[C@@]4(O)C(C2)N(CC2CC2)CC[C@]314	Lassa entry inconclusive, MARV entry inh 14µM
CCCCCC(=O)N1C[C@H](n2cc(C3CC3)nn2)[C@@H](O)C[C@H]1c1ccc(Cl)cc1	Lassa entry inconclusive
COc1ccc(-c2nc3c(c4c2C[C@H](c2ccccc2)OC4)CN(C(=O)N[C@@H](C)C(=O)OC(C)C)CC3)c(C)c1	MARV entry inh inconclusive
CC(=O)OC1CCC23C(=O)OC45CCC(C6=CC(=O)OC6)C4(C)CCC2C5CCC3(O)C1 (stereo not given)	Lassa entry 1.3µM, MARV entry inh 0.56µM
CN1[C@@H](CC(=O)c2ccccc2)CCC[C@H]1C[C@H](O)c1ccccc1	Lassa entry inconclusive, MARV entry inh 28µM
CC(CC(c1ccccc1)c1ccccc1)NC(C)(C)C (stereo not given)	Lassa entry inconclusive, MARV entry inh 13µM
c1ccc2c(N3CCNCC3)cccc2c1	MARV entry inh inconclusive
C#CCN1C(=O)[C@@]2(CC(C)=CC[C@@H](C)O2)c2ccccc21	none
C#CCCCON=C1C[C@@H](O)[C@H](O)[C@H]2[C@@H]3C(=O)N(c4cccc(Oc5ccccc5)c4)C(=O)[C@@H]3CC[C@@H]12	none
N[C@@H](Cc1ccc(O)c(O)c1)C(=O)O	Lassa entry inconclusive, MARV entry inh 7.9µM!
C=CCc1ccc(OC)cc1	Lassa entry 6.3µM, MARV entry inh 6.3µM
COC(=O)C[C@H]1c2ccccc2[C@@H]2C(=C[C@@H](C)[C@H]3C(=O)N(O)C(=O)[C@H]32)N1C(=O)OC	none
O=S(=O)(O)c1ccc2nc(-c3ccccc3)[nH]c2c1	Lassa entry inconclusive
Cc1nc(-c2ccccc2)n2nc(NCCCN3CCOCC3)ncc12	none (no result: Lassa entry)
OC[C@H]1O[C@H](C#Cc2ccc(F)cc2F)C=C[C@H]1O	MARV entry inh inconclusive
C[C@H]1C[C@@H](C)C(=O)[C@@H]([C@H](O)CC2CC(=O)NC(=O)C2)C1	Lassa entry 3.55µM, MARV entry inh 1.12µM
COc1ccc2c(c1)-c1nc(-n3ncc(C(=O)NC[C@@H]4CCCN5CCCC[C@H]45)c3C)ncc1CC2	Lassa entry 35µM, MARV entry inh 5µM

Source: PubChem (National Center for Advancing Translational Sciences (NCATS))
